Screening data from PubChem.
The entries come from a sample that favours hits as a whole.
MARV entry inh: inhibitors of Marburg virus binding or cell entry; Marburg virus pseudotyped entry inhibition, cell reporter; actives 1.8% (n = 300,000); AID 540276; Potency, µM (top dose mostly 37.8 µM), without a hit: at the highest dose activity change, negative = inhibition, actives largely listed as inhibitors; calls by dose curve; tested in HEK293 cells; also: potency is read from the fitted curve at half-maximal effect; % is scaled to controls: 0 for no effect and ±100 for the full control effect
VACV Venus inh: inhibitors of vaccinia virus (Venus reporter) | Vaccinia virus Venus reporter expression, fluorescence | Potency, µM (highest dose often 36.5 µM), inactives show top-dose activity change, negative = inhibition, most hits filed as inhibitors | actives 0.46% (n = 330,000); calls by dose curve; tested in A549 cells; also: potency is read from the fitted curve at half-maximal effect; % is scaled to controls: 0 for no effect and ±100 for the full control effect; nearly all actives have a fitted effect of over 30% in size
Lassa entry inh: Lassa virus entry inhibition. Lassa virus pseudotype entry inhibition, cell reporter. Potency, µM (top dose mostly 37.9 µM), for inactives: at the highest dose activity change, negative = inhibition, actives largely listed as inhibitors. actives 1.2% (n = 300,000). AID 540256; calls by dose curve; tested in HEK293 cells; also: potency is read from the fitted curve at half-maximal effect; % is scaled to controls: 0 for no effect and ±100 for the full control effect; nearly all actives have a fitted effect of over 50% in size
Vaccinia mCherry: inhibitors of vaccinia virus infection (mCherry reporter signal). Vaccinia virus mCherry reporter infection, fluorescence. Potency, µM (top dose mostly 36.5 µM), for inactives: top-dose activity change, negative = inhibition, usual class: inhibitors. actives 0.63% (n = 310,000). AID 720579; calls by dose curve; tested in A549 cells; also: potency is read from the fitted curve at half-maximal effect; % is scaled to controls: 0 for no effect and ±100 for the full control effect; nearly all actives have a fitted effect of over 35% in size
Shiga toxin inh: inhibitors of Shiga toxin in Vero cells; inhibition, % at 38.7 µM; Vero cells, Shiga toxin protein synthesis inhibition reporter; AID 2315; actives 9.2% (n = 290,000); in the data active = inhibition mostly above about 28%, no sharp cut-off; inactive = mostly below about 43%; also: 0% is about no effect
CHX counter: counter-screen for Shiga toxin inhibitors: cycloheximide protein synthesis inhibition; max response, %; cell reporter, cycloheximide protein synthesis inhibition counterscreen; actives 12% (n = 300,000); in the data active = max response mostly above about 13%, no sharp cut-off; inactive = mostly below about 14%; also: read at 38.3 µM for the half of the compounds with a filed dose; 0% is about no effect
Active calls of the source: *; i = inactive; ? = inconclusive; · = no result shown; + = active, no number; [ ] = remark or other dose.

SMILES | MARV entry inh | VACV Venus inh | Lassa entry inh | Vaccinia mCherry | Shiga toxin inh | CHX counter
CCOC(=O)c1ccc(NC(=O)Nc2ccc(OC)c(OC)c2)cc1 | 4% | · | 0% | · | -4 | -1
Cc1nc(C)c(-c2ccc(SCc3ccc(Cl)cc3)nn2)s1 | · | · | · | · | 9 | 2
Cc1ccccc1-c1nc(CS(=O)(=O)CC(=O)NCC(C)c2ccccc2)c(C)o1 (stereo not drawn) | -17%[46.1 µM] | -4% | 10%[46.1 µM] | -6% | · | ·
COc1ccccc1CNc1ncccc1[N+](=O)[O-] | · | · | · | · | -3 | 1
CCOC(=O)[C@@](O)(C1C(=O)CC(C)(C)CC1=O)C(F)(F)F | 15%[46.1 µM] | · | · | · | · | ·
Cc1ccc(S(=O)(=O)N2CCCC(C(=O)Nc3ccc(NC(=O)c4ccccn4)cc3)C2)cc1 (stereo not drawn) | -3% | · | 2% | · | 20 | 9.1*
Cc1cc(C)c2c(N)c(C(=O)N/N=C/c3cccnc3)sc2n1 | ? | -19% | -2% | i | 43 | 43*
CCCCOC(=O)c1ccc(NC(=O)c2sc3nc(C)cc(C)c3c2N)cc1 | ? | -12%[7.34 µM] | ? | -17%[7.34 µM] | · | ·
Cc1[nH]nc(NNC(=O)c2ccccc2)c1[N+](=O)[O-] | 6%[46.1 µM] | -6% | 2%[46.1 µM] | -4% | 22 | -1
CC1=C(C(=O)OCC2CCCO2)C(c2ccccc2)NC(=O)N1 (stereo not drawn) | ? | -13% | ? | -6% | -21 | -5
O=C(CSc1nnc(-c2ccc(Cl)cc2)n1Cc1ccco1)Nc1ccc2c(c1)OCCO2 | ? | · | -14% | · | 4 | 11
CCN(CC(=O)Nc1ccc(OC)c(OC)c1)CC(=O)Nc1ccccc1C(F)(F)F | -2%[46.1 µM] | -16% | -27%[46.1 µM] | i | 19 | -3
COCc1cc(N2CCOCC2)nc(-c2ccccc2)n1 | 10µM* | -8% | 9% | i | 21 | 1
COCCCN=C1NN=C(c2cc(C)n(Cc3ccco3)c2C)CS1 | 16µM* | · | ? | · | 127* | 40*
CCCc1cc(=O)[nH]c(NCCc2ccccc2)n1 | 11% | -1% | 0% | -14% | 3 | -3
Cc1ccnc(SCc2nc3ccccc3s2)n1 | ? | · | ? | · | 62* | 32*
Cc1cccc(Cn2ccc(NC(=O)c3ccc4c(c3)OCO4)n2)c1 | ? | ? | 13% | -16% | 74* | 28*
COC(=O)c1ccc(CSc2nnc(C)s2)cc1 | ? | -3% | -1% | -18% | 67* | 38*
Cc1ccc(CSc2nc3ccsc3c(=O)n2Cc2ccccn2)cc1 | ? | 1% | 1% | i | -5 | -4
O=C(O)c1cccc(-c2ccc(/C=N/NC(=O)C3COc4ccccc4O3)o2)c1 (stereo not drawn) | 4%[46.1 µM] | 2% | -9% | -11% | + | 56*
Cn1ccnc1SCC(=O)c1ccc(Br)cc1 | 6% | -8% | 26% | i | 60* | 38*
CCOc1ccc(-c2nnc(SCC(=O)N3CCOCC3)o2)cc1 | ? | -2% | 30% | · | 69* | 24*
O=C(NC(=S)Nc1cccnc1)c1cccs1 | 20% | -9% | 28% | i | 42* | 20*
CN1CCCN(Cc2nc(-c3ccc(Cl)cc3)no2)CC1 | -5%[46.1 µM] | 1% | 24%[46.1 µM] | -6% | 35 | 29*
CCN(Cc1ccccc1)C(=O)COC(=O)[C@@H]1CCCN1C(=O)c1cccs1 | 7%[46.1 µM] | -10% | -17%[46.1 µM] | -5% | · | ·
SMILES | MARV entry inh | VACV Venus inh | Lassa entry inh | Vaccinia mCherry | Shiga toxin inh | CHX counter
CCc1cc2c(cc3c(=O)n(CC(=O)NC4CCC(C)CC4)ncn32)s1 (stereo not drawn) | -10%[46.1 µM] | -9% | · | -12% | · | ·
c1ccc(-c2nnc(C3CC(c4cccnc4)=NO3)o2)cc1 (stereo not drawn) | · | -3% | · | i | 20 | 15*
CCN(CC)c1ccc(/C=C(/C#N)C(=O)NCc2ccccc2)o1 | 21% | -1% | -17% | -22% | 102* | 50*
CCOC(=O)c1ccc(NC(=O)C2(c3ccc(OC)cc3)CCCC2)cc1 | ? | -20% | 11µM* | · | 11 | 8
O=C(COc1ccccc1Cl)NCCc1ccc2c(c1)OCCO2 | ? | -6% | 15% | -20% | 58* | 42*
O=c1[nH]c(SCc2ccc(Cl)cc2)nc2[nH]ncc12 | · | · | · | · | 27 | 19*
O=C(c1cc(-c2ccccc2)on1)N1CCN(c2ccccc2)CC1 | 12%[46.1 µM] | -10% | 8%[46.1 µM] | -11% | -3 | 2
c1cc(-c2cc3cc(N4CCOCC4)ccc3o2)cs1 | · | -3% | · | i | · | ·
O=C(Nc1c(F)c(F)c(F)c(F)c1F)OC[C@@H]1CSCCS(=O)(=O)N1 | · | · | 5%[46.1 µM] | · | · | ·
CCOc1ccc(N(CC(=O)NN=C2CCN(C)CC2)S(=O)(=O)c2ccc(Br)cc2)cc1 | -4% | -21% | -14% | i | 1 | 14
COc1ccc(-c2cc(C(=O)Nc3cc(Br)ccc3O)no2)cc1 | -14% | -4% | 3% | -14% | 41 | 23*
COc1ccc(C2CC(=O)N(CC(=O)Nc3cccc(C)c3C)c3ccccc3S2)cc1OC (stereo not drawn) | ? | -23% | · | ? | · | ·
c1ccc(CSc2ccc(-c3cccnc3)nn2)cc1 | ? | 1% | -16%[46.1 µM] | -2% | 98* | 32*
COCCN(C(=O)Cc1cccs1)c1nnc(-c2ccncc2)s1 | -7%[46.1 µM] | 1% | -2% | -13% | 22 | 6
COc1ccc2c(c1)-c1nc(NC(=O)c3cc(Cl)ccc3OC)sc1CC2 | -1%[46.1 µM] | 10µM* | -3%[46.1 µM] | 10µM* | · | ·
C/C(=N\NC(=O)c1cc2ccccc2cc1O)c1cccs1 | ? | -25% | ? | -20% | 80* | 37*
Cc1cc(O)c(C(=O)Cc2csc(C)n2)c(O)c1 | · | -15% | · | -3% | 83* | 39*
CN1CCN(C(=O)/C=C/c2cn(-c3ccccc3)nc2-c2ccc3c(c2)OCCO3)CC1 | 21µM* | ? | ? | ? | -17 | -5
Cn1cc(Cl)c(-c2nc3ccccc3[nH]2)n1 | 3% | 11% | -4% | · | 71* | 26*
COC1CCCCC1Nc1ccc(C)c(C)c1 (stereo not drawn) | -7% | -1% | 16% | -16% | 10 | -3
CCCN(CCC)C(=O)Cn1c(=O)n(Cc2ccc(C(=O)NCCc3ccc(OC)c(OC)c3)cc2)c(=O)c2ccccc21 | 10%[46.1 µM] | -19% | 9%[46.1 µM] | -13% | · | ·
Cc1cc(C(=O)OCC(=O)NCc2ccco2)c(C)n1-c1ccc(F)cc1 | ? | ? | 10µM* | · | 22 | 14
CC(=O)Nc1ccc(/C(C)=N/NS(=O)(=O)c2ccc(C)cc2)cc1 | 19% | -8% | -27% | -10% | 35 | 16
O=C(Nc1ccc2c(c1)OCO2)c1ccc([N+](=O)[O-])cc1[N+](=O)[O-] | 16%[46.1 µM] | -27% | -1% | ? | 44* | 26
Cc1cc(NS(=O)(=O)c2ccc(NC(=O)COc3ccc(Cl)cc3)cc2)nc(C)n1 | -2%[46.1 µM] | 2% | -5%[46.1 µM] | -4% | · | ·
CC(C)Cc1csc(NC(=O)c2ccc(F)cc2)c1C(=O)O | ? | ? | ? | -22% | 56* | 40*
Cn1ccnc1SCC(=O)Nc1cccc2ccccc12 | ? | · | 18% | · | 25 | 39*
